Casp6 inh: human caspase-6 inhibitors, primary screen, biochemical, VEID-R110 fluorescence, single point, set 2; 0.53% of 350,000 active; inhibition, % at 12.5 µM; P55212; purified caspase-6, Z-VEID-R110 cleavage fluorescence;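 active = mean inhibition across replicates at least about 35%, with every replicate also reaching that limit, limit read from the data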
INS-1E GSIS act: GLuc luminescence reporter in INS-1E cells, primary screen for activators of glucose-dependent secretion of insulin. activation, % at 16.6 µM. 0.61% of 370,000 active. AID 743287, 2014. INS-1E GLuc reporter insulin secretion, 2-3 h;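 active = lowest replicate activation of at least 40%, so every replicate reaches that level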
SIRT5 block: SIRT5 desuccinylase inhibitors, primary screen, biochemical, fluorescence imaging, single point, set 5; Purified SirT5, succinyl-peptide AMC, trypsin-coupled fluorescence; inhibition, % at 15 µM; 1.1% of 330,000 active; AID 652115, 2013; in the data active = inhibition above about 15%
FGF22 binding: binders of human FGF22 protein, primary screen, FGF22 synaptogenesis inhibitor project, biophysical, thermal shift, single point. 1.5% of 340,000 active. Fibroblast growth factor 22 (Homo sapiens), Q9HCT0. recombinant FGF22 thermal shift, SYPRO orange fluorescence; percent of sucrose octasulfate shift, DMSO zero. activity (Tm shift, normalised), % at 9.99 µM;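 active = mean Tm shift, scaled 0 neutral to 100 positive control, at about 1.3% or above, every replicate too, limit read from the data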
ERAP1 HTS inh: human ERAP1 aminopeptidase inhibitors, primary screen, biochemical, single point, plate reader; Endoplasmic reticulum aminopeptidase 1 (Homo sapiens), Q9NZ08; recombinant ERAP1, Leu-AMC fluorescence, 60 min; inhibition, % at 10.7 µM; 0.15% of 340,000 active;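 active = mean replicate inhibition of at least 30%, or all replicates individually reaching that 30% level; inactive = mean below 30% and not every replicate reaching it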
Target sequence (Q9NZ08 whole entry, looked up): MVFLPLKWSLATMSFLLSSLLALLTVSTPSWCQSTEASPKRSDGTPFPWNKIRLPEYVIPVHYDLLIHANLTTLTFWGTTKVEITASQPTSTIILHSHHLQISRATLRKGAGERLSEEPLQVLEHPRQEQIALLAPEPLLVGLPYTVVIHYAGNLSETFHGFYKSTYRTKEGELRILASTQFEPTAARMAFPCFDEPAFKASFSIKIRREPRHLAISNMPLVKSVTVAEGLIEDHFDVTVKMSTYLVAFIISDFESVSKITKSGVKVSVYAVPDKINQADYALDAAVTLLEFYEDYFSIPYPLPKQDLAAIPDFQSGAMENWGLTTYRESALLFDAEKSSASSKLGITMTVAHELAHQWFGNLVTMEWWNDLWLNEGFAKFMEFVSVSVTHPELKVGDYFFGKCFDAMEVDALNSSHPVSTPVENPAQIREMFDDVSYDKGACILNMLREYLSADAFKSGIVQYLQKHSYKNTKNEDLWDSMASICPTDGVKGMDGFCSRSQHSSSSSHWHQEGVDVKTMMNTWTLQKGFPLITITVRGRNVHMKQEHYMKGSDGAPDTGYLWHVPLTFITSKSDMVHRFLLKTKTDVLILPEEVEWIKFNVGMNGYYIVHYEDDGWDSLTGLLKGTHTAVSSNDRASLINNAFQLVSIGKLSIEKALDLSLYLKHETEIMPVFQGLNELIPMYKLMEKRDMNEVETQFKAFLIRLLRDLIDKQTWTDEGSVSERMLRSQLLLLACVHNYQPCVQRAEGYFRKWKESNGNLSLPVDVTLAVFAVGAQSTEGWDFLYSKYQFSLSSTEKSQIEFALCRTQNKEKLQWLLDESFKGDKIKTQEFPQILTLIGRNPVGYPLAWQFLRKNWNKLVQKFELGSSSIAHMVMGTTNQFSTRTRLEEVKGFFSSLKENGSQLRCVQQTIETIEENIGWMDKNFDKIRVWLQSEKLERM
Of the large screens only hits and unclear results are named; the others gave an inactive call. Only some compounds are listed: those with a hit (about 3.3% of all), similar ones and a draw of the others.

CCCCCC[N+](C)(C)CCSSCC[N+](C)(C)CCCCCC	none (no result: ERAP1 HTS inh)
Cc1ccc(-n2nc(-c3ccco3)cc2C(=O)O)cc1	Casp6 inh 55
COc1ccc(-c2nn(-c3ccccc3)cc2/C=C2/SC(=S)N(CCC(=O)O)C2=O)c(C)c1	none (no result: INS-1E GSIS act)
COc1ccc(NC(=O)c2ccc(Oc3ncccn3)cc2)cc1	FGF22 binding 44 (no result: INS-1E GSIS act)
Cc1ccc(C)c(NC(=O)C2CC(O)CN2C(=O)Oc2ccccc2)c1 (centres undefined)	ERAP1 HTS inh 39
COc1cccc(N2CC(=O)N(c3cccc(OC)c3)CC2=O)c1	FGF22 binding 44
COCC#Cc1cnc2c(c1)C(=O)N([C@H](C)CO)C[C@H](C)[C@H](CN(C)Cc1ccc(F)cc1)O2	none
O=C(NN1C(=O)NC2(CCCCC2)C1=O)c1ccc(Cl)c(Cl)c1	SIRT5 block 17 (no result: INS-1E GSIS act)
Cc1ccc(S(=O)(=O)N(C)C[C@@H]2OCCCC[C@@H](C)Oc3ccc(NC(=O)NC4CCCCC4)cc3C(=O)N([C@@H](C)CO)C[C@@H]2C)cc1	SIRT5 block 15
COc1ccc(NC(=O)Nc2cccc([N+](=O)[O-])c2)cc1Cl	none
O=C(Nc1ccc(Cl)cc1)Nc1ccccc1NS(=O)(=O)c1cccs1	none (no result: Casp6 inh)
COc1ccc(Cl)cc1C(=O)NNC(=O)CSc1nncn1C	FGF22 binding 43 (no result: INS-1E GSIS act, SIRT5 block)
COc1cccc(OC)c1C(=O)OCC(=O)NCCCc1ccccc1	none
N#C[C@@H]1[C@H](c2ccc(-c3cncnc3)cc2)[C@H](CO)N1C(=O)Cc1ccccc1	none
O=C(CCNC(=O)c1ccc(Br)cc1)NNC(=O)c1ccccc1	FGF22 binding 43
CCCC#Cc1cnc2c(c1)C(=O)N([C@@H](C)CO)C[C@@H](C)[C@H](CN(C)S(=O)(=O)c1cccc(OC)c1)O2	SIRT5 block 29
CCOCC(=O)NC1CCc2cc(OC)c(OC)c(OC)c2-c2ccc(SC)c(=O)cc21 (centres undefined)	FGF22 binding 43.2 (no result: SIRT5 block)
O=C(NN1C(=O)NC2(CCCCC2)C1=O)c1cc(F)cc(F)c1	none
O=C(CCS(=O)(=O)c1ccc(Br)cc1)NCCC1=CCCCC1	Casp6 inh 66
Cc1ccc(O)c(C2=NOC(O)(C(F)(F)F)C2)c1 (centres undefined)	INS-1E GSIS act 52.1 (no result: Casp6 inh, SIRT5 block, FGF22 binding, ERAP1 HTS inh)
C[C@H]1CN([C@@H](C)CO)C(=O)c2cccc(NC(=O)c3ccc(-c4nccs4)cc3)c2O[C@@H]1CN(C)S(C)(=O)=O	none
CCOc1ccc(CN2CCN(Cc3nc(C(C)C)cs3)CC2CCO)cc1 (centres undefined)	FGF22 binding 43
CO[C@H]1CN(C)C(=O)c2ccc(NC(=O)C3CC3)cc2OC[C@@H](C)N(Cc2cncnc2)C[C@@H]1C	none (no result: Casp6 inh, SIRT5 block, FGF22 binding, ERAP1 HTS inh)
CCOc1cc(C2C(C#N)=C(N)SC(N)=C2C#N)ccc1OCCN1CCOCC1	INS-1E GSIS act 82 (no result: Casp6 inh, SIRT5 block, FGF22 binding, ERAP1 HTS inh)
COc1ccccc1NC(=O)N[C@H]1C=C[C@@H](CC(=O)NCc2ccc(Cl)c(Cl)c2)O[C@H]1CO	none
CN1CCN(C2Cc3ccccc3Sc3ccc(Cl)cc32)CC1 (centres undefined)	none (no result: Casp6 inh, INS-1E GSIS act)
NC(=S)N/N=C/c1cc([N+](=O)[O-])ccc1Cl	none
COc1ccc(C(=O)Nc2nnc(CC(=O)N/N=C/c3ccc(O)cc3O)s2)cc1	SIRT5 block 16.8
CN(C)C1=C(Cl)C(=O)N(c2ccc(Cl)c(Cl)c2)C1=O	none
O=C(c1ccc(NS(=O)(=O)c2ccc(F)cc2)cc1)N1CCCCC1	none
Cc1ccc(/C=C/C(=O)c2ccccc(=O)c2O)c(C)c1	Casp6 inh 39 (no result: SIRT5 block)
CCOC(=O)C1=C(O)/C(=C/c2ccc(OCC(=O)O)c(OCC)c2)SC1=Nc1ccc(C)cc1	none
C[C@@H]1CN([C@H](C)CO)C(=O)c2cc(NC(=O)Nc3ccc(F)cc3)ccc2O[C@@H](C)CCCCO[C@H]1CN(C)C(=O)C1CCCCC1	none
C[C@@H]1CN([C@@H](C)CO)S(=O)(=O)c2ccc(-c3ccccc3F)cc2O[C@@H]1CN(C)CC1CC1	none
C/C(=N/Nc1ccc(C(=O)O)cc1)c1ccc2c(c1)Nc1ccccc1S2	SIRT5 block 24.4
Cc1cc(=O)n2c3c(c4c(cc13)c(CN(C)C)cc(=O)n4C)OC2	Casp6 inh 99
C[C@H]1CN([C@@H](C)CO)S(=O)(=O)c2ccc(-c3cncnc3)cc2O[C@@H]1CN(C)C(=O)C1CC1	none (no result: Casp6 inh, SIRT5 block, FGF22 binding, ERAP1 HTS inh)
CC=Cc1ccc2n(c1=O)C[C@@H]1[C@@H](CO)[C@H](C(=O)NC3Cc4ccccc4C3)N(CC3CCCC3)[C@H]21 (mixture of isomers)	none
CCN(CC)C(=O)c1ncn(C)c1C(=O)N(CC)CC	ERAP1 HTS inh 107 (no result: SIRT5 block)
COCC(=O)Nc1ccc2c(c1)C(=O)N(C)C[C@@H](OC)[C@@H](C)CN(CCC(F)(F)F)[C@H](C)CO2	none
N#C[C@@H]1[C@H](c2ccc(C3=CCCCC3)cc2)[C@@H](CO)N1S(=O)(=O)c1ccccc1	Casp6 inh 41
COCCn1c(=NC(=O)c2cc(Cl)sc2Cl)sc2cc(S(N)(=O)=O)ccc21	INS-1E GSIS act 170 (no result: Casp6 inh, SIRT5 block, FGF22 binding, ERAP1 HTS inh)
O=C(Cc1ccccn1)NCC[C@@H]1CC[C@H](NC(=O)Nc2ccc(F)cc2)[C@H](CO)O1	none
CC(=O)c1c(C)nc(-c2ccc(OCC(=O)Nc3ccccc3)cc2)n1O	none
CCOC(=O)c1c(NC(=O)COc2ccccc2F)sc2c1CC(C)(C)NC2(C)C	FGF22 binding 18.5
N=C1/C(=C/c2cccn2Cc2ccc(Cl)cc2)C(=O)N=C2SC=CN12	INS-1E GSIS act 148 (no result: Casp6 inh, SIRT5 block, FGF22 binding, ERAP1 HTS inh)
N#Cc1cccc(NS(=O)(=O)c2ccc(S(=O)(=O)N3CCOCC3)cc2)c1	none
O=C(C[C@H]1CC[C@@H]2[C@H](COC[C@@H](O)CN2S(=O)(=O)c2cccc(Cl)c2)O1)NC1CCCC1	none
O=C(c1ccccn1)N1CC2(C1)[C@@H](c1ccccc1)[C@H](CO)N2C(=O)C1CCC1	none (no result: FGF22 binding)
CC(=O)OCC(=O)[C@@]1(O)CC[C@H]2[C@@H]3CCC4=CC(=O)C=C[C@]4(C)[C@@]3(F)[C@@H](O)C[C@@]21C	none (no result: INS-1E GSIS act)
NCC[C@@H]1CC[C@H](NC(=O)c2ccccc2F)[C@@H](CO)O1	Casp6 inh 39.4
C[C@H](CO)N1C[C@H](C)[C@@H](CN(C)Cc2ccc(C(F)(F)F)cc2)Oc2ccc(N(C)C)cc2CC1=O	SIRT5 block 17
Cc1cccc(-c2ccc([C@H]3[C@@H](CO)N4CCCCN(S(=O)(=O)c5ccccc5F)C[C@@H]34)cc2)c1	none (no result: Casp6 inh, SIRT5 block, FGF22 binding, ERAP1 HTS inh)
CC(C)Nc1nc(-c2ccccc2CO)c2sccc2n1	FGF22 binding 43 (no result: INS-1E GSIS act, SIRT5 block)
CC1(C(=O)NCc2cc(F)cc(C(F)(F)F)c2)C=CC2(CCCCC2)N1C(=O)c1ccccc1 (centres undefined)	SIRT5 block 24
CCOC(=O)c1ccc(N2C(=O)C3CC=CCC3C2=O)cc1 (centres undefined)	none (no result: SIRT5 block, FGF22 binding)
CC(C)CC#Cc1ccc2c(c1)O[C@@H](CN(C)Cc1ccccc1F)[C@@H](C)CN([C@@H](C)CO)S2(=O)=O	SIRT5 block 15.6
COc1ccccc1-c1ccc(C2[C@H]3CNC[C@@H]2N3C(=O)Nc2ccccc2Cl)cc1 (some centres undefined)	none (no result: FGF22 binding)
COc1cccc(C2Nc3ccc4ccccc4c3C3=C2C(=O)CCC3)c1O (centres undefined)	SIRT5 block 21.8
NCCCCCNC(=O)[C@@H]1C[C@@H]2C(=O)NCC(=O)N2[C@@H]1c1cccc(OCCO)c1	none (no result: INS-1E GSIS act)
